Giardia FBPA inh – inhibitors of Giardia lamblia fructose-1,6-bisphosphate aldolase; actives 0.71% (n = 290,000); A8B2U2; purified Giardia FBPA; Potency, µM (doses to about 59.6 µM), for inactives: at the top dose activity, negative = inhibition, most hits filed as inhibitors; further: nearly all actives have a fitted effect of over 55% in size
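Giardia FBPA (40 nM reagent) was preincubated 10 min at RT with compound (up to 57.5 uM final), then substrate plus GAPDH/TPI/NAD/arsenate coupling system with diaphorase/resazurin was added; resorufin fluorescence (525/598 nm) was read after 20 min.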
AMA1-RON2 inh – disrupts binding of P. falciparum AMA1 to RON2. Potency, µM (highest dose often 58.2 µM), without a hit: top-dose activity change, negative = inhibition, actives largely listed as inhibitors. actives 0.2% (n = 360,000). AlphaScreen AMA1-biotinylated RON2 peptide binding;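 further: 0% = vehicle wells and -100% = peptide control; nearly all actives have a fitted effect of over 45% in size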
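AMA1 (3D7) with his tag at 25 nM final met compounds first, then biotinylated RON2 peptide at 25 nM; detection used donor plus acceptor beads, 10 µg/mL apiece, read by AlphaScreen after 30 min at room temperature.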
AmpC inh detg – blocks E. coli AmpC beta-lactamase in detergent assay; AmpC hydrolysis of nitrocefin, absorbance 480 nm, 0.01% Triton; Potency, µM (series often up to 114 µM), for inactives: top-dose activity change, negative = inhibition, actives largely listed as inhibitors; actives 0.041% (n = 370,000); AID 485294;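 further: 0% = no-compound wells and -100% = no-enzyme wells; nearly all actives have a fitted effect of over 25% in size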
Target sequence (P00811 whole entry, looked up): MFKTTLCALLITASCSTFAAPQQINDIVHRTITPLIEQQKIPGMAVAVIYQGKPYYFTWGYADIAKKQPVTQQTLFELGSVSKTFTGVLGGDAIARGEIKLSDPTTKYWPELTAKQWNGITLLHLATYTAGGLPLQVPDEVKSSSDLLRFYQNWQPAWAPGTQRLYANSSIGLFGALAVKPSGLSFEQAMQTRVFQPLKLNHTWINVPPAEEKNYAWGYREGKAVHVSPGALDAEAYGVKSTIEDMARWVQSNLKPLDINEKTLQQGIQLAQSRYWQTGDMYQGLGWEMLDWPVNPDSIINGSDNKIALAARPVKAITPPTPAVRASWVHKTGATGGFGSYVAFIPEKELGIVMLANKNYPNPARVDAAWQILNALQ
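20 mM phosphate pH 7.0 + 0.01% (detergent screen) or 0.0001% Triton X-100; 5.3 nM AmpC reagent; cpd preinc 15 min RT; nitrocefin (800 uM stock) to start; A480 q20 s × 4 min; Activity was normalised to no-enzyme and no-compound control wells.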
AmpC inh no detg – inhibitors of E. coli AmpC beta-lactamase without detergent | actives 0.52% (n = 330,000) | P00811 | AmpC nitrocefin hydrolysis, absorbance 480 nm, 0.0001% Triton | Potency, µM (top dose mostly 57.1 µM), for inactives: at the top dose activity change, negative = inhibition, hits mostly inhibitors;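 further: plate controls were no compound for no effect and no enzyme for full effect; nearly all actives have a fitted effect of over 20% in size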
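AmpC (5.3 nM in the dispensed reagent) in 20 mM phosphate pH 7.0 with 0.01% (detergent screen) or 0.0001% Triton X-100 was preincubated with compounds for 15 min at room temperature. Nitrocefin was then added from an 800 uM solution, and hydrolysis was followed at 480 nm.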
* hit, by the source's call; ? = inconclusive; . = no result shown; ! = not active in a repeat; [ ] = remark or other dose. This is a sample that favours compounds with a hit; in the whole collection about 1.1% have one here. The call rests on the fitted dose curve; in most records, active means well fitted curve in the direction sought with a large enough effect; inconclusive means small, poorly fitted or top-dose-only effect, or another doubt; inactive means no such curve, though single readings can be large; an effect the other way counts as inactive or inconclusive. Unless noted, on the % scale 0 is the no-effect control and ±100 the full control effect; potency means the concentration at half of the fitted maximal effect.

SMILES	Giardia FBPA inh	AMA1-RON2 inh	AmpC inh detg	AmpC inh no detg
O=C(NC(=S)Nc1ccccc1N1CCCC1)c1ccco1	14.1µM*	-11.5%	-4.3%	-32.1%
CC(NC(=O)Nc1ccc(Cl)cc1)C(c1cccs1)N1CCOCC1 (centres undefined)	-6.1%	-5.7%	?	2.51µM*
COc1ccc(CN2C(=O)NC(=O)/C(=C/c3cc(OC)c(OC)c(OC)c3)C2=O)cc1	0.7%	-0.9%	0.9%	-25.7%
COc1cccc(NC(=S)/C(=C(\[O-])c2ccc(OC(F)F)cc2)[n+]2ccccc2)c1	?	30.0%	-11.2%	-7.3%
CCOc1cc(N2CCOCC2)c(OCC)cc1NC(C)C(=O)N1CCN(CC)CC1 (centres undefined)	5µM*	-15.6%	-5.1%	-21.3%
N#Cc1cccc(C(=O)C(=O)N2CCCN(Cc3ccc(F)cc3)CC2)c1	.	-7.2%	.	.
O=C(Cn1nnc(-c2ccccc2)n1)Nc1cccc(S(=O)(=O)N2CCOCC2)c1	.	0.8%	0.0%	17.8µM*
O=C(CCCCn1c(=O)c2ccccc2n(Cc2ccccc2F)c1=O)NCc1ccc2c(c1)OCO2	.	.	12.7%	.
C[n+]1cc2c3c(ccc2c2ccc4cc5c(cc4c21)OCO5)OCO3	6.29µM*!	.	.	.
Cc1ccc(C)c(SCC(=O)Nc2cccc(S(=O)(=O)NC3=NCCCCC3)c2)c1	-5.1%	-7.6%[2.32 µM]	-11.3%	-37.5%
Cc1cc2[nH]c(=O)c(=O)[nH]c2cc1S(=O)(=O)N1CCN(c2cccc(C(F)(F)F)c2)CC1	-4.2%	5.3%	-8.6%	3.16µM*
Clc1ccc(-c2nn3c(-c4ccccc4)nnc3s2)cc1	22.1%	12.8%	9.9%	-15.7%
CCOc1ccc(NC(=O)CC2C(=O)N(c3cccc(C)c3)C(=O)N2Cc2ccco2)cc1 (centres undefined)	.	.	11.2%	.
CCOC(=O)c1c(C)nc(C(Cl)(Cl)Cl)nc1N	?	6.5%	3.4%	-18.9%
CCc1nn(CC(=O)N2CCN(c3cccc(C(F)(F)F)c3)CC2)c(=O)c2cccn12	.	.	3.1%	.
COCCCN1CC23C=CC(O2)C(C(=O)O)C3C1=O (centres undefined)	-5.9%	-1.4%	-13.2%	-12.4%
Cc1ccc(NC(=O)CSCc2cc(=O)n3ccsc3n2)c(C)c1	.	29.1%	-1.0%	8.5%
Cc1ccc([N+](=O)[O-])cc1-c1ccc(/C=C(\C#N)c2[nH]nc(N)c2C#N)o1	-0.6%	-2.2%[11.6 µM]	1.6%	31.6µM*
O=C(NC(=S)Nc1ccccc1N1CCCCC1)c1ccco1	-0.4%	-5.9%	?	-37.7%
CCOC(=O)CC(NC(=O)c1cc2c(=O)n3cccc(C)c3nc2s1)c1ccc(OCC)c(OC)c1 (centres undefined)	.	.	15.2%	.
CN1OC[C@@H]2CN(Cc3ccc(Cl)cc3)[C@H](c3ccc(-n4ccnc4)cc3)C[C@@H]21	.	1.0%	.	.
COc1ccccc1N1CCN(/N=C/C=C\c2ccccc2[N+](=O)[O-])CC1	-20.9%	20µM*	-4.0%	35.3%
CC(C)(C)c1cc(C(=O)N/N=C/c2ccncc2)n[nH]1	.	21.4%	3.8%	3.3%
CC(C)Cn1c(SCC(=O)NC2CC2)nc2ccccc21	.	0.0%	.	.
CCc1ccc(CNC(=O)C2Cc3cc(S(=O)(=O)N4CCCC4)ccc3N2C(C)=O)cc1 (centres undefined)	.	-0.1%	-1.5%	83.7%
SMILES	Giardia FBPA inh	AMA1-RON2 inh	AmpC inh detg	AmpC inh no detg
CCOC(=O)N1CCC(NC(=O)C2CCCN(C(=O)c3cc4sccc4n3C)C2)CC1 (centres undefined)	3.4%	9.2%	-13.5%	0.562µM*
CC(C)c1ccc(N(CC(=O)NCc2ccco2)C(=O)CCC(=O)Nc2ccccn2)cc1	-3.0%	-3.1%	1.1%	45.7%
CCOC(=O)C1=C(C)N(C[C@@H]2CC[C@@H](Cc3ccc(-c4ccccc4)cc3)O2)C(=O)NC1c1ccc(C(F)(F)F)cc1 (some centres undefined)	.	6.4%	.	-26.1%
Cc1ccc2c(c1)c(C)cc[n+]2Cc1ccccc1	-2.3%	-6.6%	-8.3%	-23.6%
CC1(C)Cc2nc3oc4c(=S)nc[nH]c4c3cc2CO1	11.2µM*	39.7%	-10.7%	-11.0%
CCOCCCNC(=O)Cn1cc2c(n1)CCCCC2	0.7%	20.3%	?	44.7µM*
Cc1ccc(N2CSC3=C(C#N)C(c4cccs4)CC(=O)N3C2)cc1 (centres undefined)	?	94.8%	?	-48.6%
O=[N+]([O-])c1ccc(Cl)cc1Sc1nc2ccccc2o1	0.3%	?	-13.2%	-19.1%
N#CCC(=N)N1CCN(c2ccccc2Cl)CC1	-0.9%	-2.4%	3.6%	0.316µM*
COc1cnc(-c2ccccn2)[nH]c1=O	3.54µM*	70.9%	7.5%	-11.4%
